Compounds without any hit were thinned out: in the full panel of roughly 83,000, 20% have a hit.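 Single-dose data. Exposure time 48 hours. Values below 10 considered active.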 Active and inactive are the calls of the source.
Each molecule was assayed on UACC-62 melanoma (assay: NCI-60 one-dose screen, 48 h (100 = growth as untreated, 0 = no growth, -100 = all killed)). Settings: 10 µM unless noted.
For `N#CC1(Nc2ccc3c4c(cccc24)CC3)CCCCC1`, the growth was 106% (inactive). With `CCCC1(c2ccccc2)NC(=O)NC1=O` (configuration not stated) the growth was 97.4% (inactive). For `O=C(NN=C1CCCCC1)C(=O)NN=C1CCCCC1`, the growth was 109% (inactive). With `CC1CCCC(CC(N)=O)CC1` (configuration not stated) the growth was 104% (inactive). For `CC(=O)OC(OC(C)=O)C1CCCO1` (configuration not stated), the growth was 95.2% (inactive). With `CCOc1ccc(/C=N/N=C(N)N)cc1OCC` the growth was 93.1% (inactive). In the case of `COc1ccc2c(NCCCCCCCCNc3c4ccccc4nc4cc(OC)ccc34)c3ccccc3nc2c1`, the growth was -100% (active). With `Nc1ncnc2[nH]ncc12` the growth was -15.9% (active). In the case of `Cc1ccc(C(=O)c2ccccc2)c(C)c1`, the growth was 102% (inactive). For `O=C(c1ccc(Cl)cc1)c1ccccc1Cl`, the growth was 87.7% (inactive). `COc1cc2c(cc1O)CC[C@@H]1C2CC[C@@]2(C)C1CC[C@@H]2O` (some centres not stated) was tested, and the growth was 22.2% (inactive). In the case of `CC1(C)N=C(N)N=C(N)N1c1cccc(Br)c1`, the growth was 30.2% (inactive). With `C/C(=C\c1ccc([N+](=O)[O-])cc1)C(=O)O` the growth was 99.6% (inactive). For `Oc1ccccc1-c1nnco1`, the growth was 89.9% (inactive). With `CO[C@H]1C[C@@H]2CC[C@@H](C)[C@@](O)(O2)C(=O)C(=O)N2CCCC[C@H]2C(=O)O[C@H]([C@H](C)C[C@@H]2CC[C@@H](O)[C@H](OC)C2)CC(=O)[C@H](C)C=C(C)[C@@H](O)[C@@H](OC)C(=O)[C@H](C)C[C@H](C)/C=C/C=C/C=C1C` the growth was 43.8% (inactive). For `Cc1cccc(C(=O)N(C(C)C)C(C)C)c1`, the growth was 96.5% (inactive). With `CC1(C)/C(=C\CO)C2CCC1C2` (configuration not stated) the growth was 97.3% (inactive).

— PubChem BioAssay (NCI)
